# From PubChem
# Compounds with a hit are over-represented: about 3.5% of the library has one in this group of screens.
# FBW7 act = FBW7 E3 ligase activators, primary screen, biochemical, AlphaScreen, human; AlphaScreen FBW7–phospho-cyclin E peptide binding, activator screen; 650,000 tested, 0.13% active; normalized activity (activation), % at 26.1 µM; in the data active = normalized activity above about 1.9%;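 note: purified mutant Fbw7 with reduced substrate affinity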
# TEAD-YAP block = TEAD-YAP interaction inhibition, primary screen, TEAD-YAP interaction inhibitor project, luminescence, HEK-TIYL cells; TEAD-Gal4/YAP UAS-luciferase luminescence; inhibition, % at 9.12 µM; 640,000 tested, 1.4% active; AID 1259422, 2018; in the data active = inhibition above about 32%;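 note: 0% = median of test compound wells and 100% = reference inhibitor wells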
# MITF primary = MITF inhibitors, primary screen, biochemical, AlphaScreen, human; Microphthalmia-associated transcription factor (Homo sapiens), O75030; AlphaScreen MITF homodimerization, bead proximity signal; 650,000 tested, 0.91% active; inhibition, % at 2.6 µM; in the data active = inhibition above about 50%;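 note: 0% = vehicle wells with protein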
# GPR151 activ = activators of human GPR151, primary screen, cell-based, PathHunter beta-arrestin, luminescence. activation, % at 11.2 µM. G-protein coupled receptor 151 (Homo sapiens), Q8TDV0. PathHunter beta-arrestin GPR151 cells. 650,000 tested, 1% active. AID 1508602, 2020; in the data active = activation above about 4.9%;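 note: 0% = median of compound wells and 100% = cells with positive control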
# GPR151 confirm = GPR151 activators, triplicate retest, confirmation, cell-based, PathHunter beta-arrestin, luminescence. 6,700 tested, under 10 active. activation, % at 11.2 µM. GPR151 PathHunter beta-arrestin cells, 90 min; % of EA-reagent control over plate median. shares compounds with GPR151 activ;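 active = mean percent activation across replicates above the confirmation screen cutoff of 4.91%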
# GPR119 counter = GPR119 activators in beta-arrestin cells, counter-screen for GPR151 activator project, cell-based, PathHunter beta-arrestin, luminescence, triplicate; shares compounds with GPR151 activ; 90 min; 0 = compound-well median, 100 = enzyme-acceptor control; activation, % at 11.2 µM; 6,700 tested, 0.3% active;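 active = mean percent activation in the counterscreen above 29.09%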;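 note: counterscreen on off-target GPR119 to flag nonselective hits from the GPR151 activator screen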
# Target sequence (Q8TDV5 whole entry, looked up): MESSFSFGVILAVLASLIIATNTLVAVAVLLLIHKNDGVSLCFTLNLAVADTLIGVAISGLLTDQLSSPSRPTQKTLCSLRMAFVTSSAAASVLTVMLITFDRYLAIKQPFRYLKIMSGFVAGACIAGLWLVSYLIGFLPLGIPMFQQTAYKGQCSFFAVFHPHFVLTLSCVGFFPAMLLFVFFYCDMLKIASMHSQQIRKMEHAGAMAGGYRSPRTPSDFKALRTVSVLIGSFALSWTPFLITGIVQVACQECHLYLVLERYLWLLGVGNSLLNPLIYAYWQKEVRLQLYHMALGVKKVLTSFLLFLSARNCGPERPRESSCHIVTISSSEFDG
# * hit, by the source's call; / = no result shown.
SMILES,FBW7 act,TEAD-YAP block,MITF primary,GPR151 activ,GPR151 confirm,GPR119 counter
Cn1c(=O)c2c(SCCC3OCCO3)nc(C3CCCCC3)nc2n(C)c1=O,-0.2,-3.9,-15.2,7.9*,3.3,8.3
CCOc1ccccc1NC(=O)C1CCCN1C(=O)Nc1cccc(F)c1 (stereo not drawn),-0.2,6.7,-2.1,-0.9,/,/
Cc1cnc(-c2csc3ccccc23)nc1Nc1ccc(N2CCOCC2)cc1,0.8,-13.8,14.1,5.0*,-0.9,-8.8
CCn1c(=O)cc(SCC(=O)N2CCC(N3CCCCC3)CC2)c2ccccc21,0.0,6.4,2.4,-1.0,/,/
O=[N+]([O-])c1ccc2ncnc(N3CCN(Cc4ccc5c(c4)OCO5)CC3)c2c1,-0.5,34.9*,4.2,12.3*,1.2,3.5
CCOc1ccc(/C=N/NC(=O)C(=O)NC2CC2)cc1,0.4,-1.0,18.6,5.7*,1.1,3.8
CN1CCCN(Cc2ccc(F)cc2)CC1,-0.2,-3.4,48.7,6.0*,-0.1,16.8
Cc1ccccc1OCC(=O)N(C(C)C)C(C)C,0.2,13.2,4.6,8.9*,-0.4,6.7
COC(=O)c1cccn2cc(-c3ccc(F)cc3)nc12,-0.1,-9.7,1.0,4.9*,-1.1,-5.8
CCC(=O)Oc1ccc2c(-c3cc4ccccc4oc3=O)cc(=O)oc2c1,-0.2,-7.4,-9.6,5.4*,0.3,10.0
COc1ccccc1-c1cnn2c(N3CCC[C@H]3CO)ccnc12,0.1,-53.6,5.1,1.7,/,/
c1ccc(OCCNc2nc(Nc3ccc(N4CCOCC4)cc3)nc3c2ncn3-c2ccsc2)cc1,0.0,-1.0,16.7,-1.5,/,/
O=C(Cn1[nH]c(=O)c2ccccc2c1=O)NC1CCCc2ccccc21 (stereo not drawn),0.7,-0.8,8.1,-1.6,/,/
COc1ccc(/C=C2\SC(=S)N(CCC(=O)NCCO)C2=O)cc1,-0.1,-19.4,25.2,5.1*,-0.3,0.7
CN1CC(=O)N2CCN(C(=O)c3cccc4ccccc34)C[C@@H]2C1=O,-0.1,-3.9,12.0,0.2,/,/
CCC(=O)N1CCN=C1SCc1cccc(C)c1,0.0,1.7,1.4,7.1*,0.6,8.6
C=CCNCCC1CCC(=O)N1Cc1ccc(C)o1 (stereo not drawn),0.8,-0.8,13.8,2.6,/,/
CCOC(=O)c1nc(N)nc(Nc2ccccc2)n1,-0.6,8.8,15.4,11.0*,-0.3,1.4
COc1ccc(CCNc2nc(Nc3ccc(C(F)(F)F)cc3)nc3c2ncn3-c2ccsc2)cc1,0.0,10.9,3.6,1.4,/,/
O=C(/C=C/c1ccc(S(=O)(=O)NCc2ccco2)cc1)Nc1ccc(F)c([N+](=O)[O-])c1,-0.2,1.6,-4.3,-1.6,/,/
Cc1nnc(NC(=O)CSc2ccccc2)s1,0.5,-15.8,20.4,1.1,/,/
Cc1cc(N2CCC(C)CC2)nc2ccc(N)cc12,-0.2,-34.7,1.4,7.4*,-1.1,-2.3
Cc1ccc(C(=O)CC(=O)C(=O)Nc2ncccc2O)c(C)c1,-0.7,5.4,-24.3,8.3*,0.4,8.9
COc1cccc(-c2ccnc(-n3ncc(C(=O)NCc4ccccn4)c3C3CC3)n2)c1,-0.3,13.6,14.3,0.4,/,/
CS(=O)(=O)N(CC(=O)NC1CCCCCC1)c1ccccc1F,-0.1,10.8,7.0,0.0,/,/
CCN1C(=O)N[C@H](c2ccc(Br)cc2)C(C(=O)OC)=C1C,0.0,/,18.7,0.0,/,/
CC(=O)NC(=O)NC(c1ccccc1)c1cccc(Cl)c1 (stereo not drawn),-0.1,-6.6,-9.2,6.1*,-0.2,-1.4
C=CCn1c(=O)c2c(nc3n(-c4cccc(Cl)c4)c(C)c(C)n23)n(C)c1=O,0.0,-4.6,-0.7,6.3*,-1.2,-2.6
Oc1ccccc1CNc1cc2c(cc1Br)OCCO2,-0.3,-1.6,9.6,19.0*,0.3,-1.6
CC(C)(C)NC(=O)Cn1nc(C(=O)O)c2ccccc2c1=O,-0.2,-7.4,-7.2,5.9*,-1.2,-11.6
